High-throughput results from PubChem.
USP2a block: inhibitors of human ubiquitin-specific protease USP2a. USP2 core, Ub-CHOP2 coupled fluorogenic reporter, 485/531. 330,000 compounds, 0.01% hits. AID 463254. O75604. Potency, µM (top dose mostly 38.3 µM), inactives show at the highest dose activity change, negative = inhibition, most hits filed as inhibitors;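 also: potency is read from the fitted curve at half-maximal effect; plate controls were DMSO wells for no effect and full inhibition by NEM control for full effect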
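Cell-free coupled assay: 10nM USP2 core preincubated 30min RT with compound in Tris-HCl pH 8.0/CaCl2/CHAPS buffer, then 25nM Ub-CHOP2 and 25nM reporter substrate; fluorescence (Ex 485/Em 531) read after 60min RT, normalized to NEM inhibition, concentration-response curves fitted.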
PI5P4K alpha inh: inhibitors of human PI5P4K alpha; P48426; PI5P4Kalpha enzyme, ADP-Glo luminescence, 60 min; hits give low values; max response, %; 330,000 compounds, 1.2% hits; AID 652105; active = max response of -50% or lower; inconclusive = between -30% and -50%; inactive = -30% or higher; also: value at the top dose of about 77 µM
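qHTS, 1536-well: enzyme/substrate mix, compound by pin tool, 5 microM ATP final; RT 60 min; ADP-Glo reagents 1 (45 min) then 2 (30 min); luminescence.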
PLK1 PBD inh: inhibitors of human PLK1 polo-box domain binding; P53350; Plk1 PBD binding of FITC phosphopeptide, fluorescence polarization; Potency, µM, without a hit: max response, negative = inhibition, actives largely listed as inhibitors; 360,000 compounds, 2.8% hits; also: potency is read from the fitted curve at half-maximal effect; series mostly up to about 57 µM; nearly all actives have a fitted effect of over 65% in size
WRN helicase inh: WRN helicase (human) inhibition; 360,000 compounds, 0.46% hits; WRN helicase unwinding, fluorescent forked duplex, kinetic; Potency, µM (doses to about 114 µM), without a hit: top-dose activity change, negative = inhibition, hits mostly inhibitors; Q14191; also: potency is read from the fitted curve at half-maximal effect; nearly all actives have a fitted effect of over 55% in size
Target sequence (Q14191 whole entry, looked up): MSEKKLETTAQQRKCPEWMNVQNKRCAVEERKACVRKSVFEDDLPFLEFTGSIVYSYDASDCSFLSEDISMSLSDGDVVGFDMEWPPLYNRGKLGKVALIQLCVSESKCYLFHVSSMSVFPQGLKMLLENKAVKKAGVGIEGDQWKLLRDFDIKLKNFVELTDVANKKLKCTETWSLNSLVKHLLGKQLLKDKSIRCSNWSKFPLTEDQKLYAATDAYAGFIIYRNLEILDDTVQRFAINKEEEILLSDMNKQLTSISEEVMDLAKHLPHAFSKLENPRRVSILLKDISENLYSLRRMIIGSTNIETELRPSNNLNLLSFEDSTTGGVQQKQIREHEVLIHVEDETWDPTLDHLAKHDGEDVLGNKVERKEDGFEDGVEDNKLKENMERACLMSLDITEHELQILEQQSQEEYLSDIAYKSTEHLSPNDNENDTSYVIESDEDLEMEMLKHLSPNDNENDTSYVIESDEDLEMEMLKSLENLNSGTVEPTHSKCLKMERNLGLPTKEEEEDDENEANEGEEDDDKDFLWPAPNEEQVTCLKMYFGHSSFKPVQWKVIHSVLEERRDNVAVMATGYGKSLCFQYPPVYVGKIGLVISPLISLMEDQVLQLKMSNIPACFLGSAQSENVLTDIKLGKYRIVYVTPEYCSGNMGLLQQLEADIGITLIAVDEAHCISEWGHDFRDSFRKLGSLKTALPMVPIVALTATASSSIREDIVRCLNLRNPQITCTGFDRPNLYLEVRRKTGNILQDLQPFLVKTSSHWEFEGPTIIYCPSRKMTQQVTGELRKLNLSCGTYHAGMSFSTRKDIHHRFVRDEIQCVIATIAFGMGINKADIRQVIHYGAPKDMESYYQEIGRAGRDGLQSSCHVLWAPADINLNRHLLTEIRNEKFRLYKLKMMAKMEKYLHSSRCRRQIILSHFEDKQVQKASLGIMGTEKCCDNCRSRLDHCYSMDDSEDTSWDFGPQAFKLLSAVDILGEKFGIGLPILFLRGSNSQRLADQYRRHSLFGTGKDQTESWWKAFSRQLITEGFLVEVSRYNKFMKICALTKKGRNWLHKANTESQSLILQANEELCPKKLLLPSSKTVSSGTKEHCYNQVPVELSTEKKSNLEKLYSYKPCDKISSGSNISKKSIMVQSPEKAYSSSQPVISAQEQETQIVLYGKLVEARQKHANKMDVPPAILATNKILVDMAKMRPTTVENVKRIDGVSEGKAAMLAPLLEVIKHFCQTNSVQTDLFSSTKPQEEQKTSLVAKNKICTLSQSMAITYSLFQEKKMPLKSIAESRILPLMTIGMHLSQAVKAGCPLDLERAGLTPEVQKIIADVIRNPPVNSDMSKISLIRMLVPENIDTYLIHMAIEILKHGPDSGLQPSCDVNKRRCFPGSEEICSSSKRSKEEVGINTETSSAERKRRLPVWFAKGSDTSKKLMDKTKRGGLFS
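Enzyme (20 nM final) and test compound sit together 15 min at room temperature before substrate addition. Substrate is a single-forked duplex oligonucleotide (100 nM) labelled with fluorophore and quencher, with 2 mM ATP; helicase unwinding raises red fluorescence, read kinetically.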
USP1 inh: USP1/UAF1 (human) deubiquitinase inhibition; O94782; recombinant USP1/UAF1, Ub-Rhodamine cleavage fluorescence; Potency, µM (doses to about 57.1 µM), inactives show at the highest dose activity change, negative = inhibition, hits mostly inhibitors; 390,000 compounds, 0.23% hits; also: potency is read from the fitted curve at half-maximal effect; nearly all actives have a fitted effect of over 60% in size
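In this screen, compounds sit with the deubiquitinase complex (1nM) for 15 min at room temperature before Ub-Rho is added at 150nM final. Fluorescence rise is then followed for 6 reads every 60 seconds.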
The depositor's hits bear a star; i = inactive; ? = inconclusive; / = no result shown; [ ] = another dose, or the depositor's remark. Sampled rows, rich in hits. Any-hit rate of the full collection: about 3.3%. Unless noted, calls follow the shape of the dose curve; as a rule, active = well fitted curve in the direction sought with a large enough effect; inconclusive = small, poorly fitted or top-dose-only effect, or another doubt; inactive = no such curve, though single readings can be large; an effect the other way counts as inactive or inconclusive. Unless noted, % is scaled to controls: 0 for no effect and ±100 for the full control effect.

SMILES | USP2a block | PI5P4K alpha inh | PLK1 PBD inh | WRN helicase inh | USP1 inh
COc1ccc2c(c1)CC(NC(=O)Nc1ccc(NC(C)=O)cc1)CO2 (stereo not given) | / | / | / | / | -11.4%
CCOC(=O)N1CCN(C(=O)CNS(=O)(=O)c2cccs2)CC1 | -0.1% | -0.8 | 3.1% | 3.4% | -3.9%
CCCCNC(=O)c1ccccc1Cl | 0.7% | / | -0.7% | -1.8% | -13.3%
O=c1c2cc3c(cc2n(Cc2ccccc2)c(=O)n1Cc1nc(-c2ccccc2)no1)OCO3 | / | / | / | / | 9.6%
O=C(Nc1cc(S(=O)(=O)N2CCOCC2)ccc1N1CCCCC1)c1ccccc1Br | -8.2% | ? | 4.74µM* | -29.8% | -5.1%
COC(=O)CCC(=O)OC1(C)C(=O)C=C2C=C(c3ccsc3)OC=C2C1=O (stereo not given) | / | -97.9* | ? | ? | ?
O=C(O)c1ccc(-c2nc(-c3ccccc3)c(-c3ccccc3)[nH]2)cc1 | -1.5% | -6.4 | ? | 39.8µM* | -18.8%
Cc1cccc(-n2c(O)c(C=Nc3ccccc3-c3n[nH]c(=S)[nH]c3=O)c3ccccc3c2=O)n1 | 2.8% | -23.4 | 26.7µM* | -2.1% | -23.2%
O=C(CN1C(=O)c2cccnc2Oc2ccc(Cl)cc21)NCCCN1CCCCC1 | / | / | / | / | 1.0%
CC[C@]1(c2cccc(C)c2)C(=O)N(C(=O)OC)N1C(=O)OC | 0.2% | -8.3 | 11.9µM* | -3.3% | -6.4%
CCOC(=O)C1=C(CN2CCN(c3ccccc3F)CC2)NC(=O)NC1c1ccc(OC)cc1 (stereo not given) | / | / | / | / | -20.6%
COc1ccccc1CNC(=O)C(C)Sc1ccc(C)cc1 (stereo not given) | 3.5% | -14.9 | 21.2µM* | 5.0% | -2.5%
COc1ccc(O)c(C(=O)C2c3ccccc3C(=O)N2c2ccc(C)cc2)c1 (stereo not given) | -0.4% | -4.5 | ? | 50.1µM* | -6.1%
O=C(OCCN1C(=O)c2cccc3c(N4CCOCC4)ccc(c23)C1=O)c1ccc(Cl)cc1Cl | 3.8% | 13.1 | 18.9µM* | -1.0% | i
COc1ccc(C2=NN(S(C)(=O)=O)C(c3ccc4nccnc4c3)C2)cc1 (stereo not given) | -1.1% | -7.4 | -7.0% | -7.0% | 6.0%
CC(=O)[C@]1(O)Cc2c(O)c3c(c(O)c2[C@@H](O[C@H]2C[C@H](N)[C@H](O)[C@H](C)O2)C1)C(=O)c1ccccc1C3=O | / | 7.9 | 5.32µM* | 31.6µM* | 28.2µM*
Cc1ccc([N+](=O)[O-])cc1S(=O)(=O)N1CCN(C)CC1 | 2.9% | 1.6 | -6.0% | -18.5% | -22.7%
Cc1ccccc1CN1C(=O)c2ccccc2Sc2ccc(C(=O)NC3CCCCC3)cc21 | / | / | / | / | -13.1%
Cc1ccccc1C(=O)Nc1cc(S(=O)(=O)N2CCCCC2)ccc1N1CCN(C)CC1 | 3.3% | 3.8 | 5.97µM* | -12.0% | -10.7%
N#Cc1cccc(NC(=S)Nc2ccccc2)c1 | 0.9% | 4.2 | 13.4µM* | -13.9% | -14.9%
CC1=NN(c2ccccc2)C(=O)C1C(=O)c1ccccc1 (stereo not given) | -1.2% | -3.3 | -8.5% | -14.8% | -3.2%
C=CCn1c(N)c(C(=O)NCCC2=CCCCC2)sc1=S | 1.5% | / | 7.52µM* | -8.9% | -12.2%
COc1cccc(C(=O)Nc2ccc3c(c2)C(=O)c2ccccc2C3=O)c1 | 0.3% | -23.5 | 26.7µM* | ? | -21.3%
COc1cc2c(=O)c(C(=O)c3ccc(C)c(C)c3)cn(Cc3ccccc3F)c2cc1OC | / | / | / | / | 0.4%
COc1ccc(N2CCN(CC(=O)c3ccccc3)CC2)cc1 | 3.9% | -4.2 | ? | -1.1% | -22.0%
SMILES | USP2a block | PI5P4K alpha inh | PLK1 PBD inh | WRN helicase inh | USP1 inh
CCOC(=O)c1sc(=S)n(-c2ccc(C)cc2)c1N | 0.3% | -2.7 | 10.6µM* | -8.4% | ?
O=C(Nc1ccccc1)c1ccc(C(=O)Nc2ccccc2)nc1 | 2.2% | -12.6 | 18.9µM* | 1.5% | -15.8%
COc1cc(/C=C(\C#N)C(=O)c2ccc(O)c(O)c2)cc(I)c1O | -7.7% | -84.9* | 40.2% | 1.19µM* | 25.1µM*
CN(C)c1ccc(/C=C/C(=O)c2ccc3c(c2)OCO3)cc1 | 18.3% | -6.6 | 32.3% | -30.0% | 25.1µM*
Cn1nc(Oc2ncc(C(F)(F)F)cc2Cl)cc1C(F)(F)F | 14.6% | -17.2 | 26.7µM* | 7.7%[57.1 µM] | -9.3%
Cc1ccc(S(=O)(=O)N2CCCCC2)cc1NC(=O)Cn1ncc(Cl)c(Cl)c1=O | 0.3% | -52.4* | -18.6% | -16.7% | -9.4%
CC(O)CNC(=O)C(=O)Nc1c2c(nn1-c1ccc(Cl)cc1)CSC2 (stereo not given) | / | / | / | / | -19.1%
COc1ccccc1NS(=O)(=O)c1cccc(NC(=S)NCCN2CCOCC2)c1 | 4.2% | -1.1 | 23.8µM* | 3.9% | -20.8%
CCN(CC)c1ccc2cc(-c3nc4ccccc4n3C)c(=O)oc2c1 | 12.4% | -4.6 | -2.4% | -2.3% | ?
Cc1onc(-c2ccccc2Cl)c1C(=O)N1CCc2ccccc21 | 2.5% | 0.7 | -11.2% | 4.1% | -9.7%
COc1ccccc1CNS(=O)(=O)c1ccc(F)c(C(=O)Nc2cc(Cl)ccc2OC)c1 | / | / | / | / | -18.4%
O=C(CCS(=O)(=O)c1ccccc1)N1CCN(c2cccc(C(F)(F)F)c2)CC1 | 2.6% | 1.6 | -25.5% | -0.5% | -20.3%
CC/C(=N\Nc1ccc([N+](=O)[O-])cc1)c1ccccc1 | -1.7% | 1.9 | 16.8µM* | -5.8% | ?
COc1ccc(CN2CCN(Cc3ccco3)CC2)cc1 | -9.4% | -0.9 | -2.1% | ? | -15.8%
COc1ccc(CCC(=O)Nc2c(-c3ccc(N(C)C)cc3)[nH][nH]c2=O)cc1 | / | -60.0* | 21.2µM* | -28.4% | /
N#C/C(=C\c1cccs1)C(=O)c1ccccc1 | -0.6% | -7.4 | 6.7µM* | ? | -18.2%
NC(=O)NCCC1=CCCCC1 | 2.7% | 5.8 | -4.4% | -0.3% | -3.9%
CCOC(=O)c1c(C)oc2c1cc(O)c1ccccc12 | 0.4% | 2.9 | -16.8% | -4.8% | -1.3%
Cc1onc(-c2ccccc2)c1C(=O)N/N=C/c1c[nH]c2ccccc12 | -1.3% | -2.0 | 23.8µM* | -8.1% | -16.9%
O=c1cc(O)n(C2CCCCCC2)c(=O)[nH]1 | -0.2% | -20.2 | -19.1% | -0.3% | -15.8%
CCc1nnc(NS(=O)(=O)c2ccc(N/C=C\C(=O)c3ccc4ccccc4c3)cc2)s1 | 0.0% | ? | 23.8µM* | 50.1µM* | -18.3%
COc1ccc(NC(=O)C2CCN(S(=O)(=O)c3ccc(N4CCCC4=O)cc3)CC2)cc1OC | -0.2% | -9.3 | -11.6% | -3.7% | -22.4%
Cc1ccc(Cl)cc1N(C)C(=O)c1sc2nc3n(c(=O)c2c1C)CCCC3 | / | / | / | / | -17.4%
CCc1ccccc1NC(=O)c1ccc2[nH]c(C)c(C)c2c1 | / | / | / | / | -26.6%
CC(C)c1ccc(C2c3c(-c4ccccc4O)n[nH]c3C(=O)N2CCc2ccccc2)cc1 (stereo not given) | / | / | / | / | -15.4%
SMILES | USP2a block | PI5P4K alpha inh | PLK1 PBD inh | WRN helicase inh | USP1 inh
Cc1ccc(NC(=O)C2CCC(CNS(=O)(=O)c3csc(C(N)=O)c3)CC2)cc1Cl (stereo not given) | / | / | / | / | -24.5%
Cn1c(/C(C#N)=C/c2ccccc2Br)nc2ccccc21 | / | / | / | / | -10.2%
COc1ccc(CNC(=O)CCNC(=O)N2CCn3c2nc2ccccc23)cc1 | 2.6% | -13.7 | 23.8µM* | -0.7% | -24.3%
CCOc1ccccc1NC(=O)CCS(=O)(=O)c1ccc2c(c1)CCN2C(C)=O | 1.6% | 3.0 | 21.2µM* | -5.4% | -18.4%
N#CC1=C2SCN(Cc3ccccc3)CN2C(=O)CC1c1cccs1 (stereo not given) | -2.1% | -58.8* | 23.8µM* | 0.1% | 15.8µM*
CC(C)/C(=N\NS(=O)(=O)c1ccc(Br)cc1)c1cccs1 | -1.9% | ? | 23.8µM* | -12.4% | -19.4%
